Screening data as filed in PubChem.
Most compounds without a hit are left out; they make up all but 11% or so of the library.
BAZ2B inh: blocks human BAZ2B; Q9UIF8; 360,000 tested, 4.4% active; AID 504333; Potency, µM (titrated, usually from 114 µM), actives largely listed as inhibitors; AlphaScreen BAZ2B-H3K14Ac peptide displacement; note: nearly all actives have a fitted effect of over 60% in size
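Inhibition is scored as reduced AlphaScreen emission. The BAZ2B/b-H3(5-23)K14Ac complex (50 nM each) in PBS pH 7.4, 0.01% Tween-20 meets compound (up to 110 uM) for 30 min at RT before bead addition.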
JMJD2A Tudor: blocks the human JMJD2A Tudor domain | O75164 | AlphaScreen JMJD2A-Tudor / H3K4me3 peptide binding | Potency, µM (series often up to 114 µM), hits mostly inhibitors | 390,000 tested, 4.4% active | AID 504339; note: nearly all actives have a fitted effect of over 50% in size
HP1b binding inh: inhibitors of HP1-beta chromodomain binding to methylated histone tails; P83916; AlphaScreen HP1-beta / biotin-H3K9me3 peptide binding; Potency, µM (titrated, usually from 114 µM), hits mostly inhibitors; 390,000 tested, 0.56% active; note: nearly all actives have a fitted effect of over 70% in size
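AlphaScreen: HP1-beta (50 nM) preformed 30 min with biotin-H3(1-18)K9me3 peptide (50 nM) in PBS pH 7.4, 0.01% Tween-20. Compound added for 30 min at RT, then streptavidin donor/nickel chelate acceptor beads (10 ug/mL) for 30 min.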
L3MBTL1 block: L3MBTL1 (human) inhibition | Potency, µM (series often up to 57.1 µM), most hits filed as inhibitors | AlphaScreen L3MBTL1–H3K9me1 peptide binding | Q9Y468 | 230,000 tested, 0.66% active; note: nearly all actives have a fitted effect of over 60% in size
Target sequence (Q9Y468 whole entry, looked up): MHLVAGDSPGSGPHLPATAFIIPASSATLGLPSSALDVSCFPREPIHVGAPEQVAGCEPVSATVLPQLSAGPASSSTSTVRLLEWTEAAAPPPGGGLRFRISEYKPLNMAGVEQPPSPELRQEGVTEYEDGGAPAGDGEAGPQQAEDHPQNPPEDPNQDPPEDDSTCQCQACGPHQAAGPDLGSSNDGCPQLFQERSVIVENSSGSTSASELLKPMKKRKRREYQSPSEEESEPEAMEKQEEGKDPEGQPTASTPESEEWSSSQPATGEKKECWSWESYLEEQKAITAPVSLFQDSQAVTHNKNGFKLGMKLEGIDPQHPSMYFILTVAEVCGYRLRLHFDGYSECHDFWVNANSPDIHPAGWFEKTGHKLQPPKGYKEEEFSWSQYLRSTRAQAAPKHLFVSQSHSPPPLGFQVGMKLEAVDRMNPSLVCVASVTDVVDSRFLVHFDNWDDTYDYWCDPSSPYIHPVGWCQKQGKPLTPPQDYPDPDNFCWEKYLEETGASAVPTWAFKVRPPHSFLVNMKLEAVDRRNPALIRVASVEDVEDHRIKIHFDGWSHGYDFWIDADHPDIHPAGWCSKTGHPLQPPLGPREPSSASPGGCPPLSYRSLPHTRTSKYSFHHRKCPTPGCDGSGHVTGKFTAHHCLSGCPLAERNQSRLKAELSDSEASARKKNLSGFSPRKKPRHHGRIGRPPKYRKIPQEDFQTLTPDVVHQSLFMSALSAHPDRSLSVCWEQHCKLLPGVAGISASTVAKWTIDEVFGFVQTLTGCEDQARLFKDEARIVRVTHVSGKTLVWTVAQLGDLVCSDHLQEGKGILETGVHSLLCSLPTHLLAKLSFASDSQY
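L3MBTL1 (50 nM) pre-complexed 30 min with biotinylated H3(1-15)K9me1 peptide (75 nM), then compounds added for 30 min at room temperature; AlphaScreen streptavidin donor/nickel chelate acceptor beads (10 ug/mL final) read after 30 min dark incubation.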
G9a inh: blocks human histone lysine methyltransferase G9a; 350,000 tested, 8.8% active; Q96KQ7; AID 504332; G9a H3K9 monomethylation, AlphaScreen, 2 h; Potency, µM (highest dose often 102 µM), usual class: inhibitors; note: nearly all actives have a fitted effect of over 75% in size
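AlphaScreen detection with an anti-monomethyl H3K9 antibody quantified product after a 2 h room-temperature reaction containing 500 nM biotinylated H3K9 peptide, 20 µM SAM and 20 nM enzyme, which had been preincubated 15 min with compound.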
A number is an active result; 0 = inactive; ? = inconclusive; - = no result given; [ ] = remark or other dose. Calls come from the whole dose curve; as a rule, active = well fitted inhibition curve with a large enough effect; inconclusive = small, poorly fitted or top-dose-only effect; inactive = no such curve, though single readings can be large or run the other way.

SMILES | BAZ2B inh | JMJD2A Tudor | HP1b binding inh | L3MBTL1 block | G9a inh
CC(N)C(=O)NC(C(=O)N1CCCC1C(=O)NC(c1ccccc1)c1ccccc1)C(C)C (stereo not given) | 0 | 89.1µM | 0 | 0 | 0[2.33 µM]
ON=C1c2ccccc2-c2ccccc21 | 0 | 0 | 0 | - | 0
CCCCN(C)C(=O)C1CCCN(c2ncnc3onc(-c4ccc(F)cc4)c23)C1 (stereo not given) | 0 | 0 | 0 | - | 0
CCOC(=O)c1c2c3c(c(Cl)ccc3[nH]c1=O)C(=O)c1ccccc1-2 | 32µM | 0 | 0 | 0 | ?
CC(=O)c1ccc(OCC(O)CN2CCN(Cc3ccc4c(c3)OCO4)CC2)cc1 (stereo not given) | 0 | 63.1µM | 0 | 0 | ?
CCSc1nnc2c(n1)OC(c1ccc(C)s1)Nc1ccccc1-2 (stereo not given) | 0 | 0 | 0 | - | 0
Cc1ccc(-c2cc(C(=O)OCC(=O)c3ccccc3)c3cccc(Cl)c3n2)cc1 | 0 | 0 | 0 | - | 0
Cc1nn(C(C)C(=O)NC(C)CCc2ccccc2)c(=O)c2cc3occc3n12 (stereo not given) | 0 | 0 | 0 | - | 0
CCC1CCCCN1S(=O)(=O)c1ccc([N+](=O)[O-])cc1 (stereo not given) | ? | 0 | 0 | 0 | 70.8µM
Cc1ccc(NC(=O)CCCn2c(=O)c3cccn3c3cccnc32)cc1C | 0 | 0 | 0 | - | 0
Cc1ccc(-c2onc(C)c2C)cc1S(=O)(=O)NCc1ccco1 | 0 | 0 | 0 | - | 0
Cc1cccc(N2CCN(C(=O)c3cc4c(=O)n(C)c5ccccc5c4n3C)CC2C)c1 (stereo not given) | ? | ? | 0 | - | 45µM
CN(Cc1ccccc1)C1=CC(=[N+]2CCCCC2)CC(C)(C)C1 | ? | 0 | 0 | - | 32µM
COc1ccc(CCC(=O)Nc2nc(-c3ccncc3)cs2)cc1 | 0 | - | - | 0 | 8.91µM
COc1ccc(-c2nc(Cn3c(SCc4cccc(C(F)(F)F)c4)nc4cccnc43)c(C)o2)cc1OC | 0 | 0 | 0 | - | ?
O=C(CSc1nc2ccccc2n1Cc1c(F)cccc1Cl)N1CCN(c2ccc(F)cc2)CC1 | 0 | 0 | 0 | - | 0
COCCN(C(=O)c1ccc(OC2CCN(S(=O)(=O)N(C)C)CC2)cc1)C(C)C | 0 | 0 | 0 | 0 | ?
COc1ccccc1CNc1ncnc2onc(-c3ccc(F)cc3)c12 | 0 | 0 | 0 | - | 0
NC(=O)CSc1ncc2c(n1)-c1ccccc1N(Cc1cccc(F)c1)S2(=O)=O | 0 | 0 | 0 | - | 0
O=C(C1=C(O)/C(=C/c2ccc(O)cc2)CCC1)C(F)(F)F | 0 | 0 | 0 | 0 | 10µM
CCn1cnc2c(Nc3cc(F)cc(F)c3)nc(C(=O)COc3c(F)c(F)cc(F)c3F)nc21 | - | 0 | - | - | -
O=C(NCCCN1CCCC1=O)c1ccc2c(=O)n(-c3ccccc3F)c(=S)[nH]c2c1 | ? | ? | 0 | 0 | 25.1µM
Cc1cc(C)c(-n2c(C)cc(/C=C3/NC(=O)NC3=O)c2C)c(C)c1 | 50.1µM | ? | ? | 0 | ?
Cc1c(C(=O)N2CCC(C(=O)Nc3ccc(F)cc3)CC2)sc2nc[nH]c(=O)c12 | 0 | 0 | 0 | - | 0
CC(=O)Nc1ccc(S(=O)(=O)NNC(=S)NCc2ccco2)cc1 | 0 | ? | 0 | - | 32µM
SMILES | BAZ2B inh | JMJD2A Tudor | HP1b binding inh | L3MBTL1 block | G9a inh
O=C(N/N=C\c1cccnc1)c1cc(-c2ccc(Cl)s2)[nH]n1 | 50µM | 56µM | 0 | 0 | 32µM
CCCn1c(SCC(=O)c2cc(C)ccc2C)n[nH]c1=O | 0 | 0 | 0 | - | 7.08µM
O=C(/C(=C(\[O-])c1ccccc1)[n+]1ccc2ccccc2c1)c1ccc(Cl)cc1 | 0 | 0 | 0 | 0 | 20µM
Cc1ccc(NC(=S)N(C)N)cc1Cl | ? | 0 | 0 | 0 | 31.6µM
Cc1nn(CC(=O)NC2C(=O)N3C(C(=O)O)=C(CSc4nnnn4C)CSC23)cc1Br (stereo not given) | ? | 0 | 0 | - | 40µM
Cn1c(=O)n(C)c2cc([N+](=O)[O-])c(N3CCN(S(C)(=O)=O)CC3)cc21 | 50.1µM | 0 | 0 | 0 | 0
C=CCn1c(NS(=O)(=O)c2ccccc2)c(S(=O)(=O)c2ccc(C)cc2)c2nc3ccccc3nc21 | 0 | 0 | 0 | 3.55µM | 2µM
C=CCn1c(SCC(C)=O)nnc1-c1cc(-c2ccccc2)sc1N | ? | ? | 0 | 0 | 11.2µM
O=C1NC2(CCCCC2)C(=O)N1/N=C/c1ccc(O)cc1O | ? | 0[11.4 µM] | 0 | - | 3.98µM
Cc1ccc(C)c(-n2c(-c3cccnc3)n[nH]c2=S)c1 | ? | 22µM | 0 | 0 | 32µM
CCCCN(C)C(=O)Cn1c(SCC(=O)Nc2ccc(C)c(C)c2)nc2ccccc21 | 0 | 0 | 0 | - | 0
Nc1nnc(SCC(=O)Nc2ccc(Cl)c(C(=O)O)c2)s1 | 0 | 0 | 0 | - | 0
CCn1c(CN2CCC(C)CC2)nc2cc(NC(=O)COc3ccc([N+](=O)[O-])cc3)ccc21 | 0 | 0 | 0 | - | 0
Cc1ccc(Nc2nc3ccccc3nc2Nc2c(C)n(C)n(-c3ccccc3)c2=O)cc1 | 0 | 0 | 0 | 0 | 0
COc1cc(CN2CCCC(C)C2)cc([N+](=O)[O-])c1O (stereo not given) | 0 | 0 | 0 | 0 | 0
COc1ccc(NC(=O)N(Cc2ccco2)C2CCN(C(C)=O)CC2)c(OC)c1 | 0 | 0 | 0 | - | 0
COc1ccc(NC(=O)CSc2nccn2-c2ccccc2)c(OC)c1 | ? | 0 | 0 | 0 | ?
CC1CCCN(S(=O)(=O)c2ccc(C(=O)Nc3nnc(C4=COCCO4)o3)cc2)C1 (stereo not given) | 79.4µM | - | - | - | -
O=C(O/N=C\c1ccc(N2CCCCC2)c([N+](=O)[O-])c1)c1cccc(C(F)(F)F)c1 | ? | ? | ? | 0 | 5µM
CCNCC(=O)Nc1ccc(N2CCOCC2)cc1 | ? | 0 | 0 | 0 | ?
Cc1ccccc1CCNC(=O)C1CCN(S(=O)(=O)c2ccc(-n3cnnn3)cc2)CC1 | 0 | 0 | 0 | - | 0[2.33 µM]
Cc1ccc(NS(=O)(=O)c2ccc3c(c2)N(C)C(=O)CO3)cc1C | - | 0 | - | - | -
COc1ccc(NC(=O)Cc2csc(NC(=O)Nc3ccccc3OC)n2)c(OC)c1 | ? | ? | 0 | 0 | 50.1µM
COc1ccc(NC(=O)CN(C)C(=O)c2ccc(N3CCCCCC3)c([N+](=O)[O-])c2)cc1 | 0 | ? | 0 | 0 | 50.1µM
COCc1nnc(NS(=O)(=O)c2ccc(OC)cc2)s1 | - | 0 | 0 | - | -
CN(CC(=O)Nc1ccc(Cl)c(C(F)(F)F)c1)C(=O)Cn1cc([N+](=O)[O-])ccc1=O | 0 | 0 | 0 | 0 | 6.31µM
O=C(Cn1cc(C(=O)C(F)(F)F)c2ccccc21)N1CCCCCC1 | 0 | 0 | 0 | - | 0
Cc1ccc(-c2ccc(C3C4C=CCC(C)C4C(=O)N3Cc3ccccc3)c(F)c2)cc1 (stereo not given) | - | 0 | 0 | - | -
O=C(O)c1ccc(O)c(O)c1 | 0 | 0 | 0 | ? | -
Cc1ccc(NC(=O)C2CCCN2S(=O)(=O)c2cccc3cccnc23)cc1C (stereo not given) | 0 | 0 | 0 | - | 0
